ERb SRC1 inh = inhibitors of ERβ-SRC1 coactivator interaction, primary screen, biochemical, TR-FRET, ERβ LBD, SRC-1 peptide; Estrogen receptor beta (Homo sapiens), Q92731; TR-FRET ER-beta LBD / SRC1-Cy5 peptide binding; receptor agonist-loaded with 1 µM estradiol; inhibition, % at 25.6 µM; 1.3% of 86,000 active;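 active = compounds whose percent inhibition of the receptor-coactivator binding signal exceeds about 50% in the single-dose screen, limit read from the data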;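 also: 0% = receptor plus peptide wells without compound and 100% = peptide-only wells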
MRP reversal = reversal of MRP1-mediated doxorubicin resistance, primary screen, H69AR cells, doxorubicin co-treatment. H69AR cells + 2 uM doxorubicin, CellTiter-Glo, 72 h. differential viability (reversal), % at 10 µM. 0.04% of 85,000 active. AID 602, 2007;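 active = viability drop by adding the cancer drug above about 55%, with treated viability meeting a 40% cutoff, limit read from the data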;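 also: viability without doxorubicin minus viability with 2 µM doxorubicin for each compound; larger differential means the compound sensitizes cells more to doxorubicin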
ERa SRC1 inh = ERα–SRC-1 coactivator interaction inhibitors, primary screen, biochemical, TR-FRET, ERα LBD, estradiol-bound. Estrogen receptor (Homo sapiens), P03372. TR-FRET ER-alpha LBD / SRC-1 peptide. inhibition, % at 25.6 µM. 1.7% of 86,000 active; in the data active = inhibition above about 50%;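 also: 0% = receptor plus peptide control and 100% = peptide only without receptor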
ERa SRC1 pot = enhancers of ERα–SRC-1 coactivator binding, primary screen, biochemical, TR-FRET, ERα LBD, low estradiol | Estrogen receptor (Homo sapiens), P03372 | TR-FRET ERalpha-LBD/SRC-Cy5 coactivator binding, 2 h; 100 = basal binding, no effect | coactivator binding (% of control), % at 25.6 µM | 1.3% of 86,000 active | AID 639, 2007; in the data active = activity above about 200%;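 also: binding measured in presence of low estradiol as agonist stimulus; 0% = peptide alone without receptor and 100% = receptor with peptide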
MRP1 act = H69AR viability gain despite doxorubicin, primary screen, MRP-1 activator project, H69AR cells, CellTiter-Glo; viability rescue; viability increase, % at 10 µM; 0.61% of 140,000 active;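 active = viability gain under doxorubicin at or above a set limit, the compound median plus 3 SD, cut at about 4.7% in these data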;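 also: MRP-1 overexpressing cells given doxorubicin 25 µM after compound pretreatment; 18-22 h compound pretreatment then 72 h with doxorubicin before readout; 0% = doxorubicin-only wells and 100% = vehicle-treated cells without doxorubicin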
Smad3 FoxH1 inh = Smad3/FoxH1 peptide binding inhibitors, primary screen, biochemical, TR-FRET. TR-FRET Smad3/Dy647-FoxH1 peptide binding, europium anti-His. inhibition, % at 25 µM. 0.29% of 88,000 active. AID 630, 2007;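 active = compounds that reduce the energy-transfer binding signal between the protein and its labelled peptide by more than half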;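 also: 0% = Smad3 plus labelled peptide maximal FRET and 100% = peptide-only background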
Target sequence (P84022 whole entry, looked up): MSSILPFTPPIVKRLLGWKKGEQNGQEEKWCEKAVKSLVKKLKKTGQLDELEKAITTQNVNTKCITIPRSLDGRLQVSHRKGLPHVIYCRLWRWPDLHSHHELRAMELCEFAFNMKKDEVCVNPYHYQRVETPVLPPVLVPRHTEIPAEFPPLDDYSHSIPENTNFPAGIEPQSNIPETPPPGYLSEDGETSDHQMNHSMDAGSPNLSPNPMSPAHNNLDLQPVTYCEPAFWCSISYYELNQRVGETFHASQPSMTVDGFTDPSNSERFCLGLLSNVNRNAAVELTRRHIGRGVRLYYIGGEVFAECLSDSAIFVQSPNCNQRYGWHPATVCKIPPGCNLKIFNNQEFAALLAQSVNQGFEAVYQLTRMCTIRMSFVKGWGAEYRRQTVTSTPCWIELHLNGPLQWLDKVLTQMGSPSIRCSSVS
The depositor's hits bear a star; nt = no result shown; [ ] = dose if it differs, or a comment. Only some compounds are listed: those with a hit (about 2.9% of all), similar ones and a draw of the others.

SMILES	ERb SRC1 inh	MRP reversal	ERa SRC1 inh	ERa SRC1 pot	MRP1 act	Smad3 FoxH1 inh
O=C(NCc1ccco1)c1cc2c(s1)CSC2	65*	-2	71*	77	-2	5
COc1ccc(-c2cnnc(N/N=C/c3ccc(OC)c(OC)c3)n2)cc1	nt	nt	nt	nt	-5	nt
CCOc1ccccc1-c1nc(-c2ccc(NC(=O)Cc3ccc(OC)cc3)cc2)no1	50*[fluorescence artefact?]	-6	43	287*[fluorescence artefact?]	3	2
Cc1oc(-c2ccccc2)nc1C(=O)Nc1nccs1	37	-7	52*[fluorescence artefact?]	91	-3	2
N[C@@H](CCCCO)C(=O)O	nt	nt	nt	nt	nt	-4
O=S(=O)(O)CCCc1cccc2ccccc12	nt	nt	nt	nt	nt	7
CCCn1c(C)cc(/C=C(\C#N)C(=O)OCC(=O)NC(=O)NCC)c1C	11	14	5	90	-3	4
Clc1cnc(N/N=C/c2cccs2)c(Cl)c1	3	81*	-3	94	-4	4
O=S(=O)(NCc1cn2ccsc2n1)c1ccc2c(c1)OCCO2	7	3	-2	126	1	-1
COC(=O)c1cc(=O)n(CCc2ccc(OC)cc2)c(=Nc2ccc(F)c(Cl)c2)s1	8	0	5	114	-5	-2
CC(C)NC(=O)C(=O)NCCc1ccc(Cl)cc1	-6	19	0	99	4.8*	-4
CCOC(=O)c1c(-c2cccs2)csc1NC(=O)CSc1ncn[nH]1	-6	-2	6	74	6.0*	6
O=[N+]([O-])c1ccc(Cl)c(CNc2ncnc3c2ncn3[C@@H]2CCCCO2)c1	nt	nt	nt	nt	nt	2
Cc1ccc(C)n1-c1cccc(C(=O)O)c1	25	-7	0	328*	-2	1
CCOC(=O)CNC(=O)C(Cc1ccccc1)NS(=O)(=O)c1ccc2c(c1)CCC(=O)N2 (centres undefined)	86*	4	-3	101	nt	5
Cc1cc(C)c2nc(SC(C)C#N)cc(C)c2c1 (centres undefined)	-10	-27	-3	179	-4	3
Cc1cc(Nc2ccccc2N2CCOCC2)n2ncnc2n1	-5	0	-9	111	-2	-2
COc1cccc(OCc2nnc(SCC(=O)NCc3ccco3)n2C)c1	-5	-1	-2	93	-1	-15
CCOc1cc(C2c3c(oc4cc(C)c(Cl)cc4c3=O)C(=O)N2Cc2ccco2)ccc1O (centres undefined)	46	-3	84*[fluorescence artefact?]	106	-3	1
CCc1ccc(N(C)S(=O)(=O)c2ccc3[nH]cc(C(=O)NCCN4CCOCC4)c(=O)c3c2)cc1	4	9	2	94	-2	4
COc1cccc(-n2c(SCC(=O)Nc3cc(C)on3)nc3c([nH]c4ccccc43)c2=O)c1	10	-7	21	110	-3	28
O=C(NCc1ccc2c(c1)OCO2)c1ccc(C2SCC(=O)N2Cc2ccco2)cc1 (centres undefined)	33	18	43	215*[fluorescence artefact?]	-4	4
CCOC(=O)CN(C(=O)CSc1nnc(CNc2ccc(F)cc2)n1C)c1ccccc1	-13	9	-7	108	-2	-12
COc1cc(NC(=O)COc2ccc(-n3cnnn3)cc2)c(OC)cc1Cl	67*[fluorescence artefact?]	-1	77*	44	-1	23
Cc1ccc(-c2cc(C(=O)NCCCn3ccnc3)c3cc(Br)ccc3n2)o1	49	-11	88*[fluorescence artefact?]	69	-7	12
SMILES	ERb SRC1 inh	MRP reversal	ERa SRC1 inh	ERa SRC1 pot	MRP1 act	Smad3 FoxH1 inh
COc1ccccc1S(=O)(=O)Cc1ccc(C(=O)N2CCN(c3ccccn3)CC2)o1	nt	nt	nt	nt	0	nt
CC(OC(=O)c1ccccc1Br)C(=O)Nc1nc(-c2cccc([N+](=O)[O-])c2)cs1 (centres undefined)	nt	nt	nt	nt	2	nt
COc1ccc(-c2nc(-c3ccccc3)[nH]c(=O)c2C#N)cc1	nt	nt	nt	nt	-2	nt
Cc1cc(NC(=O)COc2cccc3cccnc23)no1	50*[fluorescence artefact?]	0	64*[fluorescence artefact?]	52	-1	-7
O=c1/c(=C/c2ccco2)sc2nc(-c3ccccc3Br)nn12	62*[fluorescence artefact?]	-2	59*[fluorescence artefact?]	74	-2	-10
CCOc1nc(C)ccc1-c1noc(-c2ccncc2)n1	-2	21	-6	233*[fluorescence artefact?]	0	1
CCc1nnc(NC(=O)C2Cc3ccccc3CN2S(=O)(=O)c2ccc(C)cc2)s1 (centres undefined)	7	-22	1	89	-1	11
C[C@H](NC(=O)c1ccc(Cl)c(Cl)c1)c1ccc(-c2ccccc2)cc1	nt	nt	nt	nt	nt	-4
Cc1cc(C)nc(NC(=O)CSc2nn(C)c(=S)s2)n1	33	10	65*	47	0	8
O=C(Nc1ccccc1N1CCOCC1)c1ccc2c(c1)C(=O)N(Cc1ccncc1)C2=O	39	1	63*[fluorescence artefact?]	15	-1	1
O=C(Nc1ccn(Cc2ccccc2F)n1)c1ccc(COc2cc(Cl)ccc2Cl)o1	nt	nt	nt	nt	7.0*	nt
COc1ccc([C@@H](C)c2cc3c(cc2O)OCO3)cc1	nt	nt	nt	nt	nt	17
Cc1ccc(S(=O)(=O)NC(=O)c2cc(C)n(-c3cc(S(=O)(=O)N4CCOCC4)ccc3N3CCCC3)c2C)cc1	nt	nt	nt	nt	5.0*	nt
FC(F)(F)c1ccc(Oc2ccc3cc(Br)ccc3c2)nc1	nt	nt	nt	nt	3	nt
C/C(=C\c1ccc(Cl)cc1)C(C)(C)C(=O)O	nt	nt	nt	nt	nt	3
O=C(Nc1ccc(N2CCCC2)cc1)C(Cl)c1ccccc1 (centres undefined)	50*	-18	59*	47	-1	10
Cc1cc(C(=O)CSc2nnc(-c3ccccc3F)o2)c(C)n1Cc1cccs1	20	6	6	309*	0	-1
COc1ccc(OC)c(C(=O)CSc2nnc(-c3ccc(OC)c(OC)c3)o2)c1	27	9	-10	329*	0	-21
COC(=O)c1ccc(CSc2ncn[nH]2)o1	86*[fluorescence artefact?]	3	-8	107	3	4
CC1(C)Cc2nc3sc4c(SCC(=O)NCc5ccco5)ncnc4c3cc2CO1	40	-30	26	289*[fluorescence artefact?]	-2	-9
O=C(O)c1cc(-c2ccco2)nc2ccccc12	82*[fluorescence artefact?]	-8	74*	38	0	10
C[C@H](C(=O)C=[N+]=[N-])N1C(=O)c2ccccc2C1=O	-8	-1	1	100	12*	9
CCOC(=O)N1CCN(C(=O)C(=O)NNC(=O)COc2ccc(Cl)cc2)CC1	nt	nt	nt	nt	4	nt
O=c1[nH]c2cc3c(cc2cc1CN(Cc1cccnc1)Cc1nnnn1Cc1ccco1)OCCO3	nt	nt	nt	nt	-4	nt
COc1cc(/C=N/NC(=O)c2cc(-c3cccn3C)n[nH]2)cc(OC)c1OC	nt	nt	nt	nt	-2	nt
